Data as given in the supplement of paper PMC10849652.
Of roughly 7,900 targets only a part is listed; those with a hit were picked by preference. About 0.6% of all pairs of compound and target were hits. Unmarked numbers belong to inactive results.

Assays:
Assay in all cases: log2 fold change, soluble protein after heating vs DMSO (PISA); higher = thermal stabilisation; K562 cells, 10 uM, 30 min; active = over 0.2 and 3.5 SD of the protein, either way, in both replicates (recomputed)
[1] = compound: COC1=CC=C(C=C1)CN2C=CC3=C2C=C(C=C3)C(=O)NO
Procedure, shortened: (§1)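 K562 cells at 2×10^6 cells/mL were treated with 10 μM compound for 30 min. Aliquots were heated for 3 min across 48°C-58°C, pooled, and extracted in PBS with 0.5% NP-40 at 4°C; soluble protein was the supernatant after 21,000xg for 90 min. Soluble protein was quantified by TMTpro 16plex LC-MS/MS with channel sums equalised, and reported as log2 fold change in thermal stability against DMSO controls, with values from duplicates.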

filanesib = compound: CON(C)C(=O)N1N=C(c2cc(F)ccc2F)S[C@@]1(CCCN)c1ccccc1 [filanesib]
Procedure, shortened: as §1

zotarolimus = compound: CO[C@H]1C[C@@H]2CC[C@@H](C)[C@@](O)(O2)C(=O)C(=O)N2CCCC[C@H]2C(=O)O[C@H]([C@H](C)C[C@@H]2CC[C@H](n3cnnn3)[C@H](OC)C2)CC(=O)[C@H](C)/C=C(\C)[C@@H](O)[C@@H](OC)C(=O)[C@H](C)C[C@H](C)/C=C/C=C/C=C/1C [zotarolimus]
Procedure, shortened: as §1

idasanutlin = compound: COc1cc(C(=O)O)ccc1NC(=O)[C@@H]1N[C@@H](CC(C)(C)C)[C@](C#N)(c2ccc(Cl)cc2F)[C@H]1c1cccc(Cl)c1F [idasanutlin]
Procedure, shortened: as §1

alisertib = compound: COc1cc(Nc2ncc3c(n2)-c2ccc(Cl)cc2C(c2c(F)cccc2OC)=NC3)ccc1C(=O)O [alisertib]
Procedure, shortened: as §1

[2] = compound: COc1cc2nc(-c3cc(F)ccc3O)nc(N[C@@H]3CNC[C@H]3C(C)(C)O)c2cc1OC
Procedure, shortened: as §1

gefitinib = compound: COc1cc2ncnc(Nc3ccc(F)c(Cl)c3)c2cc1OCCCN1CCOCC1 [gefitinib]
Procedure, shortened: as §1

[3] = compound: COc1cccc2cc(-c3nc([C@H]4CC[C@H](C(=O)O)CC4)n4ncnc(N)c34)[nH]c12
Procedure, shortened: as §1

lapatinib = compound: CS(=O)(=O)CCNCc1ccc(-c2ccc3ncnc(Nc4ccc(OCc5cccc(F)c5)c(Cl)c4)c3c2)o1 [lapatinib]
Procedure, shortened: as §1

pictilisib = compound: CS(=O)(=O)N1CCN(Cc2cc3nc(-c4cccc5[nH]ncc45)nc(N4CCOCC4)c3s2)CC1 [pictilisib]
Procedure, shortened: as §1

[4] = compound: CS(=O)(=O)c1ccc(-c2cnc(N)c(C(=O)Nc3ccccc3)n2)cc1
Procedure, shortened: as §1

crizotinib = compound: C[C@@H](Oc1cc(-c2cnn(C3CCNCC3)c2)cnc1N)c1c(Cl)ccc(F)c1Cl [crizotinib]
Procedure, shortened: as §1

[5] = compound: C[C@@H]1COCCN1C2=NC(=NC(=C2)C3(CC3)S(=O)(=O)C)C4=C5C=CNC5=CC=C4
Procedure, shortened: as §1

[6] = compound: C[C@H](C1=CC=C(C=C1)C(=O)NC2=C3C=CNC3=NC=C2)N
Procedure, shortened: as §1

duvelisib = compound: C[C@H](Nc1ncnc2nc[nH]c12)c1cc2cccc(Cl)c2c(=O)n1-c1ccccc1 [duvelisib]
Procedure, shortened: as §1

gandotinib = compound: Cc1cc(Nc2cc(CN3CCOCC3)c3nc(C)c(Cc4ccc(Cl)cc4F)n3n2)n[nH]1 [gandotinib]
Procedure, shortened: as §1

tozasertib = compound: Cc1cc(Nc2cc(N3CCN(C)CC3)nc(Sc3ccc(NC(=O)C4CC4)cc3)n2)n[nH]1 [tozasertib]
Procedure, shortened: as §1

[7] = compound: Cc1cc(SCc2sc(-c3ccc(C(F)(F)F)cc3)nc2C)ccc1OCC(=O)O
Procedure, shortened: as §1

doramapimod = compound: Cc1ccc(-n2nc(C(C)(C)C)cc2NC(=O)Nc2ccc(OCCN3CCOCC3)c3ccccc23)cc1 [doramapimod]
Procedure, shortened: as §1

ispinesib = compound: Cc1ccc(C(=O)N(CCCN)[C@@H](c2nc3cc(Cl)ccc3c(=O)n2Cc2ccccc2)C(C)C)cc1 [ispinesib]
Procedure, shortened: as §1

Chain of UniProt O95747 (O95747 whole entry, looked up): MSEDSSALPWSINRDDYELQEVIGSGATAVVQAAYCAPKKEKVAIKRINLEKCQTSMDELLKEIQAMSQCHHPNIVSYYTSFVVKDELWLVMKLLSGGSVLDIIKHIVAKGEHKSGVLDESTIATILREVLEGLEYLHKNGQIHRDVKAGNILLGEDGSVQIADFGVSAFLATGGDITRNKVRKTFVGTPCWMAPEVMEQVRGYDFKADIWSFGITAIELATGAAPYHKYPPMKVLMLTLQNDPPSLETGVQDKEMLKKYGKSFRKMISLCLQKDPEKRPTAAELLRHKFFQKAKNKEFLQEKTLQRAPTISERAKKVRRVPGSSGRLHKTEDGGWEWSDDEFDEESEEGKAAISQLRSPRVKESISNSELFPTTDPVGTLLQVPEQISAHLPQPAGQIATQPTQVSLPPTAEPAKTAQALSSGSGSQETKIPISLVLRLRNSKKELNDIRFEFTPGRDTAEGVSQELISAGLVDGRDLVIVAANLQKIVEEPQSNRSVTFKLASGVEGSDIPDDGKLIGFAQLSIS
Chain of UniProt Q9BW27 (Q9BW27 whole entry, looked up): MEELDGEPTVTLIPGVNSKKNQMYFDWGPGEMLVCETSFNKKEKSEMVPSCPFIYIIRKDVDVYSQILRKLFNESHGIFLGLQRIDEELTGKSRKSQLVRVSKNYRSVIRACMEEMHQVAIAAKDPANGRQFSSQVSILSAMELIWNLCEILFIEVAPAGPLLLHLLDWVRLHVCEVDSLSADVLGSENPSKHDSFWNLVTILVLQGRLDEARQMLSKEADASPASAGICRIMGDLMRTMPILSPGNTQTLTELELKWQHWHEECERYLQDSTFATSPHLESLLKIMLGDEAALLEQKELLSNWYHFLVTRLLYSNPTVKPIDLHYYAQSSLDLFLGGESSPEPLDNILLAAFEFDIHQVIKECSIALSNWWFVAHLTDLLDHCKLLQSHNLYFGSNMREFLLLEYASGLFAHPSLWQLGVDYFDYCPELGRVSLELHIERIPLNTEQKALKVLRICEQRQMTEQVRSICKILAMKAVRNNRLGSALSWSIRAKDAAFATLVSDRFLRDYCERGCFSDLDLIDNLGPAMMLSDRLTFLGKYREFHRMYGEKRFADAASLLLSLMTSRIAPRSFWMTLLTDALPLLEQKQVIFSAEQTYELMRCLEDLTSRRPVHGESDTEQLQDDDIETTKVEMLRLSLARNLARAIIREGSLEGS
Chain of UniProt Q12769 (Q12769 whole entry, looked up): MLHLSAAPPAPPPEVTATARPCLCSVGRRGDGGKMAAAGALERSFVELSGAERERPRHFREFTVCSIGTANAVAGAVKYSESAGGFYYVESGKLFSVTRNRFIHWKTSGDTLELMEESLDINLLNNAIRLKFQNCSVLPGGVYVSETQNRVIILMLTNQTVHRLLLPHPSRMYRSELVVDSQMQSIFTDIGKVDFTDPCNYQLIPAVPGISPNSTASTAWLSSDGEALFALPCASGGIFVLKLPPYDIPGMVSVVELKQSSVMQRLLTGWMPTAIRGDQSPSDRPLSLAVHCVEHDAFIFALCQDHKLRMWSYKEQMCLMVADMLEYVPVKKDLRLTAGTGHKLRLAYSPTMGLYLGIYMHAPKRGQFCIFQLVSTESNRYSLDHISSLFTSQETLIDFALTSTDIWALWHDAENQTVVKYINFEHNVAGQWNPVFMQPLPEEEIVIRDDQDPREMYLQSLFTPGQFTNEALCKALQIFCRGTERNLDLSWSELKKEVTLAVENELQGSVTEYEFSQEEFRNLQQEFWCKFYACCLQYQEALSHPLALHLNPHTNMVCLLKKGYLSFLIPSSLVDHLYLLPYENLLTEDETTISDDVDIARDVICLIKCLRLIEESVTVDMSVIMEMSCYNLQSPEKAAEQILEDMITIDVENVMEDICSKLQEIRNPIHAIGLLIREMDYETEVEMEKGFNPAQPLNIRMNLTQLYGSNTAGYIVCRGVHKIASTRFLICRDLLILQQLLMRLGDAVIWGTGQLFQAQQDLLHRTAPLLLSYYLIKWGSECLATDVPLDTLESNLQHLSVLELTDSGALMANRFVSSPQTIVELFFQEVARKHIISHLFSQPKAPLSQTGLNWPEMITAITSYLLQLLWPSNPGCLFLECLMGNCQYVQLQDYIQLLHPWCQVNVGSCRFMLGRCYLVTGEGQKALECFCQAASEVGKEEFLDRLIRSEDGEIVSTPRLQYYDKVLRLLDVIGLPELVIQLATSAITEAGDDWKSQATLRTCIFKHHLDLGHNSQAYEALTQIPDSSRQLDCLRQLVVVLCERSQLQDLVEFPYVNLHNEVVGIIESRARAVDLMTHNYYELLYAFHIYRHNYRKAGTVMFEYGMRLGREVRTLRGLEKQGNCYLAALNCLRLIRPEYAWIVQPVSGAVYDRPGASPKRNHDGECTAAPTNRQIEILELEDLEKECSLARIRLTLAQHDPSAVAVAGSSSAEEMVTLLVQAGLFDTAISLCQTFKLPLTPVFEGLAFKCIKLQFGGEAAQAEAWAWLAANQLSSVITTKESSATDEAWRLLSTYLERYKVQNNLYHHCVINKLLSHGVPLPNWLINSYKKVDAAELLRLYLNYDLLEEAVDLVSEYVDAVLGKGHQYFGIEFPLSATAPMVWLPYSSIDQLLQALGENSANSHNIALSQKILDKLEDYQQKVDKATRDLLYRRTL
Chain of UniProt Q8TEM1 (Q8TEM1 whole entry, looked up): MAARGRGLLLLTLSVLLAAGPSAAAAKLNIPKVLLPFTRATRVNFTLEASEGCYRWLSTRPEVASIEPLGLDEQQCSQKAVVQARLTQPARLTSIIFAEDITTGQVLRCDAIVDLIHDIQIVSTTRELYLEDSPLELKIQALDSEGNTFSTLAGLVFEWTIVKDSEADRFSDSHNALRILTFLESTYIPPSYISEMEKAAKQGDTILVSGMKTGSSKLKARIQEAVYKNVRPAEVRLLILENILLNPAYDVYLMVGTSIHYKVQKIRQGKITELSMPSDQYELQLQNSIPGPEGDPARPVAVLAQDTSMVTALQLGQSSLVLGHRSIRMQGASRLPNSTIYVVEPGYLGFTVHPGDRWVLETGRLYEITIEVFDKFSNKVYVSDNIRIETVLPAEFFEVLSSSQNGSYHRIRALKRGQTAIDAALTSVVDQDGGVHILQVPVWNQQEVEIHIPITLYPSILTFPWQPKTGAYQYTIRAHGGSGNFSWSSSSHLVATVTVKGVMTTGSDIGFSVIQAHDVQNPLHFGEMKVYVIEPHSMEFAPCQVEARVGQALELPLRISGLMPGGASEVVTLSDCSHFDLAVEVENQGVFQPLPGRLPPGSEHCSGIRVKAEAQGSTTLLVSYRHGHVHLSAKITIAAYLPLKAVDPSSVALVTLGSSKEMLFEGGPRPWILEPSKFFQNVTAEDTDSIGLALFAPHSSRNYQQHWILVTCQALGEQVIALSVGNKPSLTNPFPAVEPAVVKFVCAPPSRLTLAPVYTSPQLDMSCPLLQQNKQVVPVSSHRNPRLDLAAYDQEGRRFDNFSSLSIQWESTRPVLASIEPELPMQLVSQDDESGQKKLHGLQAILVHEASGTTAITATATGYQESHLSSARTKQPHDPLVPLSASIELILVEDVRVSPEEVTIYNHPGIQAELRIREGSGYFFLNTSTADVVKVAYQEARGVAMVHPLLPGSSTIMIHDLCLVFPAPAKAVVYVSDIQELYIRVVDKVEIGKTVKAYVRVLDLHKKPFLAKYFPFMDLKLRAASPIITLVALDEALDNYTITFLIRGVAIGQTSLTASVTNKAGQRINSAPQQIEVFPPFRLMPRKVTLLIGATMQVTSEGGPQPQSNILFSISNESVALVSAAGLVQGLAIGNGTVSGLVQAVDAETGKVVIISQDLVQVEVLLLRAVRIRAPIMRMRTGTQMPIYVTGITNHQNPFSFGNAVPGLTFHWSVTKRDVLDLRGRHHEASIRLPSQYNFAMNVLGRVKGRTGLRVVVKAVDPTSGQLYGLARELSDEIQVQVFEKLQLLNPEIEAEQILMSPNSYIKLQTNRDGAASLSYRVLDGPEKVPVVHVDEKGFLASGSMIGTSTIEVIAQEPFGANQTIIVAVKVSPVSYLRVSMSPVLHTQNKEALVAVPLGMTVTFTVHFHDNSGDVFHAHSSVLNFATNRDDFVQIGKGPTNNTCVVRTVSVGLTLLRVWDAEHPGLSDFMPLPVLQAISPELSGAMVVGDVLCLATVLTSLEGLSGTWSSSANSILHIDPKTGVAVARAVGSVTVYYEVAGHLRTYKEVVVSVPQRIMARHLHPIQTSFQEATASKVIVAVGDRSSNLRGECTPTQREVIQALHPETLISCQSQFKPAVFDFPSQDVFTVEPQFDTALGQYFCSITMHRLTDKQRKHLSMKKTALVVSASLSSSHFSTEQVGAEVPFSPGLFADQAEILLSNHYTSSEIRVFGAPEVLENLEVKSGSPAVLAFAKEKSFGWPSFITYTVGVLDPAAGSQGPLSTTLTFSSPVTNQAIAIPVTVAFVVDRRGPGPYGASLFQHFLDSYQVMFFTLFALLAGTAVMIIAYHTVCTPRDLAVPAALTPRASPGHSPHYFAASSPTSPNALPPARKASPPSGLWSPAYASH
Chain of UniProt Q96I59 (Q96I59 whole entry, looked up): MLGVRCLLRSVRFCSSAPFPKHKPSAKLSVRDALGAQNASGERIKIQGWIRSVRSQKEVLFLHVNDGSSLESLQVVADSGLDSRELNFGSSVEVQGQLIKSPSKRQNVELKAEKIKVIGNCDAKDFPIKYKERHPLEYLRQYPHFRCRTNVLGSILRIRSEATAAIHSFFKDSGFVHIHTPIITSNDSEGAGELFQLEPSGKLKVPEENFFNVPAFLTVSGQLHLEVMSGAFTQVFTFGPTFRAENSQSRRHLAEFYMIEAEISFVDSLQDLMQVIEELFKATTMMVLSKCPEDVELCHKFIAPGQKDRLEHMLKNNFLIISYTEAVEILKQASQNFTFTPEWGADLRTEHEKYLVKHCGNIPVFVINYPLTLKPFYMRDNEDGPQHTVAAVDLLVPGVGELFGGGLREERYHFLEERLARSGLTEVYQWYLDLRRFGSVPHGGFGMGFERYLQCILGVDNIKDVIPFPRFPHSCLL

Target | log2 fold change [1] | log2 fold change (filanesib) | log2 fold change (zotarolimus) | log2 fold change (idasanutlin) | log2 fold change (alisertib) | log2 fold change [2] | log2 fold change (gefitinib) | log2 fold change [3] | log2 fold change (lapatinib) | log2 fold change (pictilisib) | log2 fold change [4] | log2 fold change (crizotinib) | log2 fold change [5] | log2 fold change [6] | log2 fold change (duvelisib) | log2 fold change (gandotinib) | log2 fold change (tozasertib) | log2 fold change [7] | log2 fold change (doramapimod) | log2 fold change (ispinesib)
MRPS18B (UniProt Q9Y676) | 0.011 | 0.065 | 0.035 | -0.205 | 0.069 | 0.024 | 0.078 | 0.018 | -0.005 | -0.106 | -0.187 | -0.047 | 0.075 | 0.145 | 0.006 | -0.028 | 0.016 | 0.157 | 0.029 | -0.397 (active)
NUP210 (UniProt Q8TEM1) | -0.099 | -0.08 | 0.002 | 0.019 | -0.045 | -0.319 (active) | -0.053 | 0.045 | -0.089 | -0.114 | -0.039 | -0.235 (active) | 0.005 | -0.006 | -0.002 | -0.083 | -0.054 | 0.047 | 0.002 | -0.351 (active)
MON2 isoform 5 (UniProt Q7Z3U7) | -0.003 | -0.017 | 0.101 | -0.147 | 0.046 | 0.091 | 0.039 | -0.004 | 0.036 | 0.048 | 0.044 | -0.065 | 0.081 | 0.033 | 0.173 | -0.105 | 0.011 | 0.171 | 0.077 | -0.055
NUP160 (UniProt Q12769) | -0.043 | -0.003 | 0.017 | 0.004 | -0.076 | -0.068 | 0.033 | 0.037 | 0.057 | -0.021 | 0.017 | -0.014 | 0.034 | -0.027 | 0.024 | -0.06 | 0.078 | 0.007 | 0.019 | 0.044
NACC1 (UniProt Q96RE7) | 0.009 | -0.116 | 0.103 | 0.02 | 0.016 | -0.198 | 0.021 | 0.024 | -0.031 | -0.034 | 0 | 0.005 | 0.082 | -0.03 | 0.103 | -0.129 | 0.161 | 0.152 | -0.064 | -0.019
MTOR (UniProt P42345) | 0.002 | -0.112 | -0.308 (active) | -0.09 | -0.017 | -0.012 | -0.018 | -0.019 | 0.014 | 0.019 | 0.003 | -0.23 | 0.08 | 0.06 | 0.025 | -0.138 | 0.044 | 0.024 | 0.001 | -0.184
NARS2 (UniProt Q96I59) | -0.213 | -0.196 | 0.027 | -0.072 | -0.046 | 0.007 | -0.039 | 0.09 | -0.031 | -0.037 | 0.038 | -0.099 | 0.125 | -0.061 | 0.037 | 0.02 | -0.051 | -0.028 | -0.009 | -0.401 (active)
OXSR1 (UniProt O95747) | 0.014 | -0.009 | -0.007 | -0.068 | -0.073 | 0.018 | -0.007 | 0.034 | -0.033 | 0.028 | 0.031 | -0.127 | 0.021 | 0.011 | 0.037 | -0.096 | -0.013 | 0.095 | 0.011 | -0.055
NDUFS4 (UniProt O43181) | -0.018 | -0.019 | -0.022 | 0.035 | -0.074 | -0.077 | -0.008 | 0.036 | 0.029 | -0.122 | -0.035 | -0.089 | -0.027 | 0.086 | -0.086 | 0.164 | -0.098 | -0.058 | 0.018 | -0.216
OGFOD1 (UniProt Q8N543) | -0.294 (active) | -0.05 | -0.02 | -0.038 | -0.021 | 0.001 | 0.015 | 0.041 | -0.034 | 0.065 | 0.034 | -0.001 | 0.042 | 0.003 | 0.046 | -0.009 | -0.02 | -0.021 | -0.015 | -0.043
NUP85 (UniProt Q9BW27) | 0.01 | -0.009 | -0.022 | 0.016 | -0.061 | -0.038 | 0.025 | 0.043 | -0.042 | 0.049 | 0.022 | -0.007 | 0.049 | -0.088 | 0.033 | -0.107 | 0.048 | 0.026 | -0.021 | 0.015
NUDT16 (UniProt Q96DE0) | -0.033 | -0.018 | 0.1 | -0.01 | -0.168 | 0.025 | 0.005 | 0.112 | 0.054 | 0.045 | 0.054 | 0.052 | 0.042 | -0.169 | 0.045 | 0.063 | -0.011 | 0 | -0.034 | 0.067
